From PubChem
Sampled rows, rich in hits. Any-hit rate of the full collection: about 11%.
Luciferase inh: blocks purified firefly luciferase enzyme activity; 2.5% of 76,000 active; purified P. pyralis luciferase, luminescence, biochemical; Potency, µM (titrated, usually from 115 µM), most hits filed as inhibitors; AID 1347043; also: % is scaled to controls: 0 for no effect and ±100 for the full control effect; nearly all actives have a fitted effect of over 65% in size
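Purified 10nM P. pyralis luciferase with 10uM D-luciferin and 10uM ATP in 50mM Tris acetate pH 7.5, 10mM Mg acetate, 0.01% Tween-20, 0.05% BSA. qHTS titration; luminescence read by CCD imager.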
HEK cytotox: cytotoxic compounds in HEK 293 cells | 6.6% of 94,000 active | HEK 293 viability, ATP luminescence (CellTiter-Glo), 48-72 h | Potency, µM (series often up to 115 µM), without a hit: top-dose activity change, negative = cytotoxicity, hits mostly inhibitors | AID 1345083; also: % is scaled to controls: 0 for no effect and ±100 for the full control effect; nearly all actives have a fitted effect of over 60% in size
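HEK 293 seeded at 250 cells/well receive compound via pintool. After 48 or 72 hr at 37 degree Celsius, 5% CO2 and 95% humidity, CellTiter-Glo is dispensed and luminescence read following 10 min at room temperature.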
3T3 cytotox: cytotoxic compounds in NIH 3T3 cells; NIH 3T3 viability, CellTiter-Glo ATP luminescence, 48-72 h; 4.3% of 94,000 active; Potency, µM (series often up to 96.7 µM), without a hit: at the highest dose activity change, negative = cytotoxicity, usual class: inhibitors; also: % is scaled to controls: 0 for no effect and ±100 for the full control effect; nearly all actives have a fitted effect of over 55% in size
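Luminescent ATP readout (CellTiter-Glo, 10 min RT) after 48 or 72 hr compound exposure of NIH 3T3 cells seeded at 400 cells/well in 1536-well format; quantitative HTS.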
hNpr1 antagonist: blocks ANP-stimulated signaling of human Npr1 receptor; HEK293 hNpr1 GloSensor cGMP, ANP-stimulated luminescence; AID 1347048; P16066; 1.6% of 76,000 active; Potency, µM (doses to about 46.3 µM), without a hit: at the top dose activity change, negative = inhibition, actives largely listed as inhibitors; calls by dose curve; also: % is scaled to controls: 0 for no effect and ±100 for the full control effect; nearly all actives have a fitted effect of over 60% in size
Target sequence (P16066 whole entry, looked up): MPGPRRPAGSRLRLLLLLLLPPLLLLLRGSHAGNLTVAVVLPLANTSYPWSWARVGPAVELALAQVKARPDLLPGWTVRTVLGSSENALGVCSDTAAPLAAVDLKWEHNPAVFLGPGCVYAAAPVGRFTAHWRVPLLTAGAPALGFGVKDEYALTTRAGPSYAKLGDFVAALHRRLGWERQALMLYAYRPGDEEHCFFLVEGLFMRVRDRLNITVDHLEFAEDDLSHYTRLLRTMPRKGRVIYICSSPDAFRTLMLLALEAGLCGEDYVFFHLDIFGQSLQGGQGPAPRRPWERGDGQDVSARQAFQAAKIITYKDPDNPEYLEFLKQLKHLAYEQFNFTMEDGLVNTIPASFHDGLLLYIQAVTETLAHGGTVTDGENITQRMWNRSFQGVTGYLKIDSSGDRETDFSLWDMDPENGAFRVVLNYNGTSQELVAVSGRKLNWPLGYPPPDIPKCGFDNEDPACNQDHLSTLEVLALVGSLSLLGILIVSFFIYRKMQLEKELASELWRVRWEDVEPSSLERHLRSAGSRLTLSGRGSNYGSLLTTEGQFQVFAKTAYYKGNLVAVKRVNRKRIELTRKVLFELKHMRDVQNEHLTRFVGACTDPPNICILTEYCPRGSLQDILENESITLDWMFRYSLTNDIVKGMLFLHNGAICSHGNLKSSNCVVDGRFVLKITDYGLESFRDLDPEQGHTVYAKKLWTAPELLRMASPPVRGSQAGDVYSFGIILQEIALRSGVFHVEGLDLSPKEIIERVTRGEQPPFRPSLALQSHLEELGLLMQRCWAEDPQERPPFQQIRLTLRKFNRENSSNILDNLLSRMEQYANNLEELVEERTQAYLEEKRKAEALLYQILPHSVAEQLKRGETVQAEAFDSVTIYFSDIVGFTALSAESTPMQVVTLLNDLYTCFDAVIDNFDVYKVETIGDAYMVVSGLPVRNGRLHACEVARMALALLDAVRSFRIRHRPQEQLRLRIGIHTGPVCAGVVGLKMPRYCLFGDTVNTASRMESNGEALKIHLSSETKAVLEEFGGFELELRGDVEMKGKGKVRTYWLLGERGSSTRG
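Compound pre-incubated 30 min at room temperature on GloSensor-loaded HEK293 cells stably carrying hNpr1 and the pGS-40F cGMP biosensor. Stimulation uses hNppA at 0.1 nM final; luminescence is taken at baseline and 20 min post-agonist.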
NPR1 antag cnf: confirmation of human Npr1 natriuretic peptide receptor antagonists; HEK293 hNpr1 cGMP GloSensor luminescence, ANP-stimulated; shares compounds with hNpr1 antagonist; AID 1347044; 76% of 1,400 active; Potency, µM (highest dose often 57.6 µM), for inactives: at the top dose activity change, negative = inhibition, hits mostly inhibitors; calls by dose curve; also: nearly all actives have a fitted effect of over 70% in size
NPR2 antag: antagonizes human Npr2, subtype selectivity check | shares compounds with hNpr1 antagonist | HEK293 hNpr2 GloSensor cGMP luminescence, CNP-stimulated | Potency, µM (series often up to 57.6 µM), inactives show top-dose activity change, negative = inhibition, most hits filed as inhibitors | 67% of 1,400 active; calls by dose curve; also: nearly all actives have a fitted effect of over 70% in size
FLuc counter: inhibits firefly luciferase, false Npr1 antagonist flag | shares compounds with hNpr1 antagonist | purified FLuc enzyme, luminescence, Km substrate | Potency, µM (highest dose often 57.6 µM), inactives show top-dose activity change, negative = inhibition, usual class: inhibitors | 0.7% of 1,400 active; also: 0% is about no effect
GloSensor cGMP: counter-screen for Npr1 antagonists: GloSensor control cell line; AID 1347051; HEK293 GloSensor cGMP, SNP-stimulated, luminescence; 69% of 1,400 active; Potency, µM (titrated, usually from 57.6 µM), without a hit: at the top dose activity change, negative = inhibition, usual class: inhibitors; shares compounds with hNpr1 antagonist; calls by dose curve; also: % is scaled to controls: 0 for no effect and ±100 for the full control effect; nearly all actives have a fitted effect of over 70% in size
Numbers without * were called inactive; i = inactive; u = inconclusive; x = no result given; [ ] = another dose, or the depositor's remark. Unless noted, calls follow the shape of the dose curve; as a rule, active = well fitted curve in the direction sought with a large enough effect; inconclusive = small, poorly fitted or top-dose-only effect, or another doubt; inactive = no such curve, though single readings can be large; an effect the other way counts as inactive or inconclusive. Potency is read from the fitted curve at half-maximal effect.

SMILES | Luciferase inh | HEK cytotox | 3T3 cytotox | hNpr1 antagonist | NPR1 antag cnf | NPR2 antag | FLuc counter | GloSensor cGMP
CN(C)c1ccc2ncc(Nc3ccc(Oc4ccccc4)cc3)n2n1 | i | 35.5µM* | 25.1µM* | 28.2µM* | 31.4µM* | 31.4µM* | -24.1%[86.2 µM] | 31.4µM*
O=C(NC1CCN(c2cc(-c3ccc(F)cc3)[nH]n2)CC1)c1ccc(F)c(Cl)c1 | i | u | 31.6µM* | u | 24.3µM* | u | -2.9% | u
CC(C)(C)C(=O)N[C@H]1CO[C@H]2[C@@H]1OC[C@@H]2Nc1nccc(-c2ccc(-c3ccccc3)cc2)n1 | i | u | -29.8% | u | 21.7µM* | u | -0.9% | 21.7µM*
O=C(Nc1nccs1)[C@@H]1C[C@@H](c2ccc(F)cc2)N(CCOc2ccccc2)C1 | i | u | u | u | 35.3µM* | u | 3.6%[86.2 µM] | u
O=C(c1ccc(Cl)cc1)N1CCN(c2cc(-c3ccc(Cl)cc3)[nH]n2)CC1 | i | 39.8µM* | 31.6µM* | 11.2µM* | 21.7µM* | 21.7µM* | 3.7% | 21.7µM*
Cc1cn2nnc(C(=O)NCc3ccc(OC(C)C)cc3)c2c(=O)[nH]1 | i | u | -24.4% | -29.3% | x | x | x | x
Cc1ccc(S(=O)(=O)N2CCc3c(C(=O)NCc4ccccn4)cccc32)cc1 | i | u | u | 11.2µM* | 24.3µM* | 24.3µM* | -7.5% | 30.6µM*
O=S(=O)(c1ccccc1)N1CCCC(c2nc(CCOCC3CCCC3)no2)C1 (centres undefined) | i | u | -25.6% | -21.9% | u | u | 0.0% | u
CC1(c2noc(C3CCOCC3)n2)CCN(Cc2ccc(Cl)cc2F)CC1 | i | u | -28.8% | 12.6µM* | 24.3µM* | 24.3µM* | 6.9% | 21.7µM*
O=C(NCc1ccccc1Cl)c1ccc(CN2C(=O)NC3(CCOCC3)C2=O)cc1 | i | -21.6% | -18.9% | -23.2% | x | x | x | x
COc1ccc(CC(=O)NC2CCN(c3cc(-c4ccc(Cl)cc4)[nH]n3)C2)cc1OC (centres undefined) | i | u | u | 10µM* | 19.3µM* | 21.7µM* | -1.7% | 10.9µM*
O=C(Nc1cccc(F)c1)c1cnc(-c2ccc(F)cc2)nc1-c1ccncc1 | i | 44.7µM* | u | u | u | u | 14.8% | u
Cc1cc(C)c(CNC(=O)c2cc(-c3cccc4[nH]ccc34)cc3ncn(C)c23)c(=O)[nH]1 | i | u | u | -3.0%[70.6 µM] | x | x | x | x
COCC(=O)N1CCCC2(Cc3ccccc3NC2=O)C1 (centres undefined) | i | -18.8%[172 µM] | -9.2%[138 µM] | 0.0%[70.6 µM] | x | x | x | x
COc1ccc(-c2ccc3c(n2)CN(CCOc2ccccc2)C(=O)CO3)cc1 | i | u | u | u | x | x | x | x
O=C(c1ccc2c(c1)OCO2)N1CCN(c2cc(-c3ccc(Cl)cc3)[nH]n2)CC1 | i | u | u | u | 24.3µM* | u | -11.4% | 24.3µM*
O=C(NCc1ccc(F)cc1)C1CN(C2CCCC2)C(=O)N1 (centres undefined) | x | u | -20.8%[138 µM] | x | x | x | x | x
C#CCNC(=O)c1ccc2nnc(-c3ccc(Cl)cc3)n2c1 | x | -18.0%[172 µM] | u | x | x | x | x | x
Cc1nn(-c2ccccc2)c2c1C(C)N(C1CCCN([S+](=O)([O-])c3cccc(C(F)(F)F)c3)C1)C2=O (centres undefined) | x | u | -29.1% | x | x | x | x | x
CCOC(=O)[C@@H]1CN(C(=O)c2ccno2)[C@H]2c3ccccc3O[C@@H]12 | x | -17.3% | u | x | x | x | x | x
Cc1ccc(C(=O)N[C@H]2CO[C@H]3[C@@H]2OC[C@@H]3Nc2nccc(-c3ccc4c(c3)OCO4)n2)cc1 | i | u | u | 1.9% | x | x | x | x
COc1ccc(C(=O)N2CCN(c3cc(-c4ccc(Cl)cc4)[nH]n3)CC2)cc1 | i | 35.5µM* | 7.08µM* | 8.91µM* | 15.3µM* | 17.2µM* | -0.5% | 10.9µM*
COCC(=O)N1CCC(N2C(=O)c3c(c(C)nn3-c3ccccc3)C2C(C)C)C1 (centres undefined) | x | -2.9% | -17.0% | x | x | x | x | x
Cc1nc(-c2ccc(F)cc2)n(Cc2ccc(F)c(F)c2)c(=O)c1CCO | i | u | u | -23.3% | x | x | x | x
Cc1cc(C)cc(-c2cccc(CN)c2)c1 | x | 56.2µM* | 39.8µM* | x | 35.3µM* | 31.4µM* | 4.5%[86.2 µM] | u
SMILES | Luciferase inh | HEK cytotox | 3T3 cytotox | hNpr1 antagonist | NPR1 antag cnf | NPR2 antag | FLuc counter | GloSensor cGMP
Cc1noc(-c2ccco2)c1C(=O)NCc1cccc2ccccc12 | i | u | u | 12.6µM* | 24.3µM* | u | 2.7% | 30.6µM*
Cc1nn(-c2ccccc2)c2c1C(C)N(CC1CN([S+](=O)([O-])c3c(C)noc3C)C1)C2=O (centres undefined) | x | u | -11.5% | x | x | x | x | x
CC(=O)Nc1ccc(OCC(=O)NC2CCN(Cc3ccccc3)CC2)nc1 | i | -17.3% | -20.4% | 1.8% | x | x | x | x
CCCOc1cc(C)c2c(c1C)C[C@H](C(C)C(=O)NCc1ccc(OC)cc1)CC2 (some centres undefined) | i | -6.8%[172 µM] | -16.2%[138 µM] | 4.9%[70.6 µM] | x | x | x | x
COc1ccc(OC)c(CN2CCCn3nc(C)c(-c4ccccc4OCc4ccccc4)c32)c1 | i | 11.2µM* | 8.91µM* | 7.08µM* | 13.7µM* | 19.3µM* | -1.0% | 12.2µM*
COc1cccc(-c2cccc(CN3CCCC(C)(NC(C)=O)C3)c2)c1 (centres undefined) | u | u | u | 0.4%[70.6 µM] | x | x | x | x
CNC(=O)[C@H]1CN(C(=O)NCc2ccccc2)[C@]2(C)C(=O)N(CC3CC3)c3ccccc3[C@H]12 | x | -24.4%[57.5 µM] | u | x | x | x | x | x
Cn1nccc1C(=O)N1CCCN(CCc2ccccc2)c2ccccc21 | i | u | u | u | 19.3µM* | 13.7µM* | -0.6% | -28.7%
CC1=C[C@@H](CNS(C)(=O)=O)[C@H](C(C)C)C[C@H]1Cc1nc2ccccc2n1C | i | u | u | 28.2µM* | 35.3µM* | 28µM* | 0.4%[86.2 µM] | 31.4µM*
CN1C(=O)[C@@H]2C[C@@H](CN2C(=O)CCC(=O)O)Oc2ccccc21 | i | -3.8%[172 µM] | -18.0%[174 µM] | -1.2%[70.6 µM] | x | x | x | x
